Source: ChEMBL document CHEMBL1156829
Over roughly 5,400 compounds, “IFI” has its median near 2; the highest 2% begin near 22. The sample holds the highest values, similar compounds and a random draw of the others, so the mix is not that of the screen.

Test: NOVARTIS: Inhibition Frequency Index (IFI) - the number of HTS assays where a compound showed > 50% inhibition/induction, expressed as a percentage of the number of assays in which the compound was tested.
Assay type: functional

SMILES	IFI [%]
C=CC[n+]1c(C=C2C=CN(C)C=C2)sc2ccccc21	15.4
COc1ccc(-c2n(C)c3ccccc3[n+]2CC(=O)OC2CC(C)CCC2C(C)C)cc1 (stereo unspecified)	22.7
CC1(C)C2CCC(C2)C1(C)NC(=S)NN=Cc1ccccn1 (stereo unspecified)	26
COc1ccc(CCNc2nc(NCCC3CCCN3C)ncc2C(=O)NCc2ccccc2)cc1OC (stereo unspecified)	1.92
CCOc1ccc(C(=O)C(CCC(C[N+]2(C)CCCCCC2)C(=O)c2ccc(OCC)cc2)C[N+]2(C)CCCCCC2)cc1 (stereo unspecified)	0
Nc1c(C(=O)NCc2ccccc2)nnn1Cc1ccc(F)cc1Cl	0
Cc1ccc(S(=O)(=O)Oc2ccc(C=NN=C(N)N)cc2)cc1	0
O=S(=O)(NCCCCNc1ccnc2cc(Cl)ccc12)c1ccc(F)cc1	1.85
Cc1ccc(CNC(=O)C2CNCC2c2ccc(C(F)(F)F)cc2)cc1 (stereo unspecified)	2.82
Cc1ccc(C(=O)C(C)[n+]2ccc(N(C)C)cc2)cc1 (stereo unspecified)	0
CC1CCC(C(C)C)C(OC(=O)Cn2c(-c3ccccc3)[n+](C)c3ccccc32)C1 (stereo unspecified)	13.1
CCC(c1nc2ccccc2c(=O)n1CCOC)N1CCNCC1 (stereo unspecified)	3.31
Cc1ccn2c(NC(C)(C)CC(C)(C)C)c(-c3ccccc3OC(=O)c3ccc(C)c([N+](=O)[O-])c3)nc2c1	3.74
O=c1c2ccccc2[nH]c2ccc(F)cc12	0
Cc1ccccc1CN1CCN(C/C=C/c2ccccc2)CCC1=O	0.962
S=C(NN=Cc1ccccn1)NC1CC2CC1C1C=CCC21 (stereo unspecified)	32.5
Cc1ccc2nc(-c3ccc(O)cc3)oc2c1	7.14
O=C(NN=Cc1ccc(O)cc1O)c1ccncc1	2.73
CC(/C=C/C(=O)NO)=C\[C@@H](C)C(=O)c1ccc(N(C)C)cc1	22.6
CC(=O)N(C1=C(N2CCOCC2)C(=O)c2ccccc2C1=O)c1cccc(Cl)c1	0
O=S(=O)(Nc1cc(Sc2nc[nH]n2)c(O)c2ccccc12)c1ccc(F)cc1	23.1
O=C1Cc2c([nH]c3ccc(OCc4ccccc4)cc23)C2CC=CCC12 (stereo unspecified)	0

SMILES	IFI [%]
CC(=O)NCCc1ccc(O)cc1	1.48
CCN1C(=Cc2sc3ccc(Cl)cc3[n+]2CC)C=Cc2cc(OC)ccc21	15.4
CCN1/C(=C/c2sc3ccc(I)cc3[n+]2CC)C=Cc2ccccc21	15.4
CN(C)c1ccc(/C=C/C(=O)NC(=O)c2ccccc2O)cc1	10.6
CCN1/C(=C/c2sc3ccc(-c4ccccc4)cc3[n+]2CCO)C=Cc2ccccc21	7.14
O=C1c2ccccc2-[n+]2ccc3c([nH]c4ccccc43)c21	41.2
CC(=O)Nc1ccc(NC2=CC(=NS(=O)(=O)c3ccccc3)c3ccccc3C2=O)cc1	7.69
OC(Cn1nnc2ccccc21)Cn1c2ccc(Br)cc2c2cc(Br)ccc21 (stereo unspecified)	2.01
CC(C)CN1C(=O)c2ccccc2C(C(=O)Nc2ccc(C(C)C)cc2)C1c1cccs1 (stereo unspecified)	6.06
Oc1ccc(C=NN=C(Nc2ccccn2)c2ccccn2)c(O)c1	23.1
COc1ccc(S(=O)(=O)N=C2C=C(Nc3ccccc3OC)C(=O)c3ccccc32)cc1	23.1
COc1ccc(S(=O)(=O)N=C2C=C(Nc3ccc(O)cc3)C(=O)c3ccccc32)cc1	23.1
O=C1N(c2ccccc2)C[C@@H]2C[C@@H](c3ccc4nonc4c3)N3CCC[C@@]123	7.69
CCN1/C(=C/c2sc3ccc(-c4ccccc4)cc3[n+]2CCO)C=Cc2cc(OC)ccc21	7.14
Cc1oc2c(cc(NS(=O)(=O)c3ccc(F)cc3)c3ccccc32)c1C(=O)OCc1ccccc1	0
CCN1/C(=C/c2sc3ccc(OC)cc3[n+]2CC)C=Cc2cc(C)ccc21	23.1
COc1ccccc1NC1=CC(=NS(=O)(=O)c2ccccc2)c2ccccc2C1=O	21.4
CC1=C(C(=O)Nc2ccccn2)C(c2ccc(O)cc2)n2ncnc2N1 (stereo unspecified)	0
S=C(NN=Cc1ccccn1)NC1CC2C=CC1C2 (stereo unspecified)	19.7
CCCC1=[N+](CC(=O)c2ccc(C)cc2)CCn2c(C)ccc21	5.75
CCCN1/C(=C/c2sc3ccccc3[n+]2CC)C=Cc2ccccc21	23.1
CCOc1ccc(-c2nc(NC(=O)CS(=O)(=O)c3ccccc3)sc2C)cc1	0

SMILES	IFI [%]
O=C(NC1CC1)C1CCN(c2cccc3c2C(=O)N(C2CCCCCCC2)C3=O)CC1	5.94
CCN1/C(=C/c2sc3ccc(Br)cc3[n+]2CC)C=Cc2ccccc21	15.4
CCCCSc1oc(C)nc1[P+](c1ccccc1)(c1ccccc1)c1ccccc1	22.2
COc1ccccc1NC1=CC(=NS(=O)(=O)c2cccs2)c2ccccc2C1=O	7.69
COc1ccccc1NC1=CC(=NS(=O)(=O)c2ccc(F)cc2)c2ccccc2C1=O	15.4
CCCC[n+]1c(C=C2C=Cc3ccccc3N2CC)sc2ccccc21	11.1
CCN(CC)CCNc1nc(/C=C/c2ccc(Cl)cc2)nc2cc3ccccc3cc12	8.77
CC[C@@H](C(=O)[C@@H](C)[C@@H](O)[C@H](C)CCc1ccc(C)c(O)c1C(=O)O)[C@H]1O[C@](CC)([C@H]2CC[C@](O)(CC)[C@@H](C)O2)C[C@@H]1C	26.9
CC[C@@H](C(=O)[C@@H](C)C(O)[C@H](C)CCc1ccc(C)c(O)c1C(=O)O)C1O[C@](CC)(C2CC[C@](O)(CC)[C@H](C)O2)C[C@@H]1C (stereo partly specified)	9.84
COc1ccc(S(=O)(=O)N=C2C=C(Nc3ccccc3)C(=O)c3ccccc32)cc1	0
CCN1/C(=C/c2sc3ccccc3[n+]2CC)Sc2ccccc21	21.9
Oc1ccc(-c2ccnc3cc(Cl)ccc23)cc1CNCC1(O)CCCCC1	2.59
Cc1ccc(NC(=O)C2CSC(c3cccc(F)c3)N2C(=O)c2ccc(C(C)(C)C)cc2)cc1C (stereo unspecified)	4.25
COc1ccc(OC)c(C2CC(=O)C3=C(C2)NC(=O)CC3c2ccc([N+](=O)[O-])cc2)c1 (stereo unspecified)	0
CCN1/C(=C\c2sc3ccc(O)cc3[n+]2CC)C=Cc2ccccc21	23.1
O=C(c1ccc2nc(N3CCCCC3)sc2c1)N1CCN(Cc2ccc3c(c2)OCO3)CC1	2.86
CCN1/C(=C/c2sc3cc(OC)c(OC)cc3[n+]2CC)C=Cc2ccccc21	23.1
CC(C)(C)NC(=O)C(c1cccs1)N(CCCN1CCOCC1)C(=O)c1ccc(-c2ccccc2)[nH]1 (stereo unspecified)	3.26
COc1ccc(-c2c[n+](CC(=O)O[C@H]3C[C@H](C)CC[C@@H]3C(C)C)c3n2CCCCC3)cc1	21.9
CCCOC(=O)C1=C(C)NC2=C(C(=O)CC(c3ccc(Cl)cc3)C2)C1c1ccc(Br)cc1 (stereo unspecified)	3.57
CC(C)COc1ccc(C(=O)N/C(=C/c2ccccc2)C(N)=O)cc1	0
CCOC(=O)C1CCN(C(=O)c2cc(C(C)(C)C)nn2Cc2ccc(Cl)cc2Cl)CC1	1.63

SMILES	IFI [%]
CCN1/C(=C/c2sc3ccccc3[n+]2CC)C=Cc2cc(NC(C)=O)ccc21	7.69
Cc1ccc(S(=O)(=O)NC(Cc2ccccc2)C(=O)N2CCC(C3CCN(C(=O)c4ccc([N+](=O)[O-])o4)CC3)CC2)cc1 (stereo unspecified)	7.69
CC[n+]1c(C)cc2c([nH]c3ccccc32)c1C	3.03
COC(=O)c1cn([C@H]2C[C@@H](C(=O)NCc3ccc(OC)cc3)N(Cc3ccsc3)C2)nn1	1.98
CCN1C(=Cc2sc3ccc(OC)cc3[n+]2CC)C=Cc2ccccc21	25
CCOc1ccc(S(=O)(=O)N=C2C=C(Nc3ccc(O)cc3)C(=O)c3ccccc32)cc1	15.4
O=C1C(Nc2ccc(O)cc2)=CC(=NS(=O)(=O)c2cccs2)c2ccccc21	23.1
COc1ccc(C(=O)C[N+]2=C(C)c3ccc(C)n3CC2)cc1	0
CCN1/C(=C/c2sc3ccc(OC)cc3[n+]2CC)C=Cc2cc(OC)ccc21	15.4
CCOc1cccc2oc(=O)c(C(=O)Nc3cc(C(C)(C)C)on3)cc12	0
COc1ccc([N+](=O)[O-])cc1NC(=O)C(C)Nc1ccc(N(C)C)cc1 (stereo unspecified)	6.25
Nc1ccc(-c2cc(N)n(-c3ccc(Oc4ccccc4)c(S(=O)(=O)O)c3)n2)cc1	1.83
COc1ccc2[nH]c(=O)c(CN(C(=S)Nc3ccccc3OC)C3CCCC3)cc2c1	2.17
CCC(c1nc2ccccc2c(=O)n1-c1ccc(F)c(Cl)c1)N(CCc1ccccc1)C(=O)COc1ccccc1 (stereo unspecified)	1.87
OC1=C2C(=Nc3ccccc3SC2c2ccccc2)c2ccccc21 (stereo unspecified)	2.25
CCN1/C(=C/C2=CC(=C/c3sc4ccccc4[n+]3CC)/CC(C)(C)C2)C=Cc2ccccc21	9.43
NS(=O)(=O)c1ccc(CCNC(=O)/C=C/c2ccc3c(c2)OCO3)cc1	0
CCC(c1nc2ccccc2c(=O)n1CC)N1CCN(C(=O)Nc2ccccc2C(F)(F)F)CC1 (stereo unspecified)	2.08
Cc1nc([P+](c2ccccc2)(c2ccccc2)c2ccccc2)c(SCc2ccccc2)o1	21.6
Cn1c2ccccc2c2nnc(NN=Cc3ccccn3)nc21	15.4
